In PMC6919601, “Identification of Plasmodium dipeptidyl aminopeptidase allosteric inhibitors by high throughput screening” (PLoS ONE, 2019):
Out of some 110,000 compounds screened, about 230 (0.21%) showed an effect of 50% or more. Shown is part of a subset that was picked to be rich in strong results.

Biological target: DPAP1 (Plasmodium falciparum, UniProt Q8IIJ9)
Experiment: primary screen, percent inhibition; read by cleavage of a fluorogenic dipeptide substrate; higher = more effect of the substance
Set-up: species or system P. falciparum D10 trophozoite lysates; single well
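Note: 30 min substrate incubation versus DMSO and 10 µM JCP410 controls.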

Chain of DPAP1 (Q8IIJ9 whole entry, looked up): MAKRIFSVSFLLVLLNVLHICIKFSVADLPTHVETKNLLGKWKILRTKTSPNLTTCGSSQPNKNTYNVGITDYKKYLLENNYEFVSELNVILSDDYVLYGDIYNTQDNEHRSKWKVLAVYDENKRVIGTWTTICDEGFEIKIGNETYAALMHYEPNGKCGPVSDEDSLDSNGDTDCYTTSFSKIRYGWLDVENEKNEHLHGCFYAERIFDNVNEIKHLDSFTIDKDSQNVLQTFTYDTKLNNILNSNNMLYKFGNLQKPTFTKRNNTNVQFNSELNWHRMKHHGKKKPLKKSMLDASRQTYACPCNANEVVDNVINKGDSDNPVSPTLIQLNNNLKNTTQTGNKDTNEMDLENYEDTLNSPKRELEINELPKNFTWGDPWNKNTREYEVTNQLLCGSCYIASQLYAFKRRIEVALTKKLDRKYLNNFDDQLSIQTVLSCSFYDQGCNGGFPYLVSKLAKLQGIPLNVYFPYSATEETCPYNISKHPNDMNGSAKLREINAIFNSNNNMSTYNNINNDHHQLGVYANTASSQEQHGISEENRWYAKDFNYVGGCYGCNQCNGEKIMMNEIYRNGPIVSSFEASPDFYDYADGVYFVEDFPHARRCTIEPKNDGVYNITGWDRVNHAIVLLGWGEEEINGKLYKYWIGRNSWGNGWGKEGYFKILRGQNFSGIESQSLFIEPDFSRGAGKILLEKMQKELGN

Structure (SMILES) | % Inhibition @ 10 uM
Cc1ccsc1CCN1CSC2=C(C#N)C(c3ccc(Cl)cc3)CC(=O)N2C1 (stereo not drawn) | 51.6%
CCOC(=O)c1c(CC(C)C)csc1NC(=O)c1ccc(C)cc1 | -5.9%
COc1ccc(Br)cc1C1C(C#N)=C(N)Oc2[nH]nc(-c3ccc4c(c3)OCO4)c21 (stereo not drawn) | 3.99%
CN(C)c1ccc(-c2c(C#N)c(N)nc(S)c2C#N)cc1 | 7.55%
O=C1C2C=COC2C2c3ccccc3CCC2N1Cc1ccccc1 (stereo not drawn) | 0.727%
CCNC(=O)/C(C#N)=C/c1c(Oc2cc(C)ccc2C(C)C)nc2ccccn2c1=O | 75.9%
Fc1ccc2c(c1)c1nnc(S)nc1n2CCc1ccccc1 | 10.9%
N=c1n(CCOc2ccccc2)c2ccccc2n1CCN1CCOCC1 | -6.25%
COc1ccc2nc3sc(C(=O)NCCCN4CC(C)CC(C)C4)cc3cc2c1 (stereo not drawn) | -2.44%
COc1ccc2cc3cc(C(=O)NCCCN4CCN(C)CC4)sc3nc2c1 | 1.22%
COc1ccc(C(=O)CCC(=O)NC2=NCCS2)cc1 | -3.21%
CN1CCc2c(c(S)sc(=N)c2C#N)C1 | 5.59%
CC(NC(=O)c1noc2c1COc1ccccc1-2)c1ccc2c(c1)OCCO2 (stereo not drawn) | 21.3%
Cc1cc(C)c(C)c(C2C(C#N)=C(N)SC(N)=C2C#N)c1C | 4.22%
Cc1nc2scc(C)n2c(=O)c1S(=O)(=O)N1CCc2ccccc2C1 | -0.984%
Cc1cccc(Nc2nc(-c3sc(N)nc3C)cs2)c1 | 2.7%
O=C(NCc1ccc2c(c1)OCO2)c1noc2c1COc1ccccc1-2 | 73.5%
O=C(NCC1CCCO1)c1noc2c1CSc1ccccc1-2 (stereo not drawn) | 19.3%
COc1ccc(CN2CCN(c3cccc(C)c3C)CC2)cc1OC | 9.04%
CC(C)CCn1nnc2sc3c(c2c1=O)CCC(C)C3 (stereo not drawn) | -6.78%
N#CC1=C(N)SC(N)=C(C#N)C1c1ccccc1 | 70.9%
N#Cc1c(C(F)(F)F)cc(-c2cccs2)nc1SCC(=O)N1CCOCC1 | 72.6%

Structure (SMILES) | % Inhibition @ 10 uM
C=CCSc1nc(N)c(C#N)c(CC)c1C#N | 65.5%
O=C1c2ccccc2C(=O)N1CNc1ccc(Cl)c(Cl)c1 | -1.17%
CC(C)OCCCNC(=O)c1nn(C)c2c1COc1ccccc1-2 | -1.72%
CC1CCCCC1NC(=O)c1cnn2c(C(F)(F)F)cc(-c3cccs3)nc12 (stereo not drawn) | 4.36%
N#Cc1c(C(F)(F)F)cc(-c2cccs2)nc1SCC(=O)N1CCCCC1 | 87%
Cc1cc2c(c(S)n1)C(=O)O/C2=C\c1ccco1 | 67.6%
O=C(O)c1cc2n(n1)C(C(F)(F)F)CC(c1ccccc1)N2 (stereo not drawn) | -1.32%
Cc1nc2c(=O)oc3ccccc3c2n1C | 4.35%
CCCCCCc1cc2cc(C(=O)O)c(=O)oc2cc1O | 4.08%
CC1(c2ccccc2)CC(C)(C)N(C(=O)/C=C/c2ccccc2)c2ccccc21 (stereo not drawn) | 0.467%
N#Cc1c(-c2ccccc2)cc(-c2ccccc2)c(C#N)c1N | 0.716%
CN(C)CCN(C)C1CCN(Cc2ccccc2)CC1 | 0.162%
COc1ccc2nc3sc(C(=O)NCCCN4CCc5ccccc5C4)cc3cc2c1 | 64.7%
CC1C(C#N)=C(N)SC(N)=C1C#N | 67.5%
CC(NC(=O)c1ccc(Br)cc1)C1COc2ccccc2O1 (stereo not drawn) | 3.24%
COc1ccc(OC)c(C2CC(=O)N3CN(Cc4ccco4)CSC3=C2C#N)c1 (stereo not drawn) | 6.87%
Cc1ccccc1C1CC(=O)N2CN(C3CCCCC3)CSC2=C1C#N (stereo not drawn) | 24%
CS(=O)(=O)N(CC(=O)Nc1ccccc1)c1cccc(F)c1 | -10.1%
CC(=O)C1=C(C)OC(N)=C(C#N)C1c1cc2c(cc1[N+](=O)[O-])OCO2 (stereo not drawn) | -1.29%
OC1(c2ccc(Cl)cc2)CCN(Cc2ccc(F)c(F)c2)CC1 | -7.42%
O=C(O)c1cc(C(=O)O)cc(N2C(=O)c3ccc([N+](=O)[O-])cc3C2=O)c1 | 1.64%
CC(C)C[C@H](NC(=O)OCc1ccccc1)C(=O)NCC(=O)CN(Cc1ccco1)C(=O)OC(C)(C)C | -7.36%

Structure (SMILES) | % Inhibition @ 10 uM
Cn1cc(CC(=O)NCc2ccccn2)c2ccccc21 | 87.4%
C#CCN1C(=O)C(O)(CC(=O)c2ccc3ccccc3c2)c2ccccc21 (stereo not drawn) | -20.7%
O=C(O)c1ccccc1NC(=O)C12CC3CC(CC(C3)C1)C2 | -5.44%
CCOC(=O)/C(C#N)=C/c1c(Oc2cccc(C)c2C)nc2ccccn2c1=O | 77.8%
CCOc1ccc(C2c3c(oc4ccccc4c3=O)C(=O)N2c2nc(C)c(C(=O)OC)s2)cc1 (stereo not drawn) | 70.8%
Cc1ccc2c(c1)-c1onc(C(=O)NCc3ccccc3Cl)c1CO2 | 0.589%
CN(Cc1ccccc1)C(=O)c1noc2c1COc1ccccc1-2 | 7.85%
COc1ccc(C(=O)N2CCN(C(=O)c3ccc(OC)cc3)CC2)cc1 | -1.61%
COc1ccc(C2CC(=O)N3CN(Cc4ccccc4)CSC3=C2C#N)cc1OC (stereo not drawn) | 6.73%
CCOC(=O)/C=C(\C)N1N=C2c3cc(OC)ccc3CCC2C1c1ccccc1 (stereo not drawn) | 2%
CN(C)CC1CSCCC1(O)c1cccc(Cl)c1 (stereo not drawn) | -4.54%
CC(=O)ON1C(=O)C2C3c4ccccc4C(c4ccccc43)C2C1=O (stereo not drawn) | 38.9%
O=C(c1sc(N2CCOCC2)nc1-c1ccccc1)c1c[nH]c2ccccc12 | 72.2%
CCOC(=O)c1sc(N2C(=O)c3oc4ccccc4c(=O)c3C2c2ccc(O)c(OC)c2)nc1C (stereo not drawn) | 2.16%
CCOC(=O)c1cnn2c(C(F)(F)F)cc(C)nc12 | -3.53%
CCCCNC(=O)c1cn(C)c(=O)c2cc(OC)c(OC)cc12 | -5.67%
CCOc1cc(-c2cc(-c3ccc(N)cc3)nc(N)c2C#N)ccc1O | 3.26%
CCn1c2ccc(OC)cc2c2nc3ccccc3nc21 | -3.13%
O=C(N/C(=C\c1ccco1)C(=O)N1CCN(C/C=C/c2ccccc2)CC1)c1ccccc1 | 2.09%
COc1ccccc1NC(=O)c1cnc(Nc2nc3ccccc3o2)nc1C | -4.12%
CCc1nc(SCc2cccnc2)c(C#N)c(C(F)(F)F)c1C | 0.775%
N#CC1=C2SCN(C3CCCCC3)CN2C(=O)CC1c1ccccc1F (stereo not drawn) | 37.8%

Structure (SMILES) | % Inhibition @ 10 uM
COC(=O)c1cc(OC)c(S(=O)(=O)NCc2ccccc2)cc1OC | -2.28%
C(=C\c1ccccc1)/CN1CCN(C2CCN(CCc3ccccc3)CC2)CC1 | 97.7%
COc1cccc2cc(-c3cn(-c4cccc(C)c4)c(S)n3)c(=O)oc12 | 20.1%
CCOc1ccc(C2CC(=O)N3CN(Cc4ccco4)CSC3=C2C#N)cc1 (stereo not drawn) | 43.4%
Cc1nsc2ccc(Cl)cc12 | 55%
COc1ccc(Cl)cc1C(=O)Nc1ccc(Br)c(C)n1 | 70.4%
CC(=O)c1ccc(OCCOc2ccc(C(C)=O)cc2)cc1 | -6.82%
CC(C)(C)c1cc(-c2ccco2)c(C#N)c(S)n1 | 20.6%
CC(C)n1c(NC2CCCCC2)nc2c1c(=O)[nH]c(=O)n2C | -1.11%
N#Cc1c(S)nc2c(c1/C=C/c1ccccc1)CCC2 | 17.3%
N#CC1=C2SCN(C3CCCCC3)CN2C(=O)CC1c1cccc2ccccc12 (stereo not drawn) | 53.8%
COc1ccc(C2=NN3C(C2)c2cccc(OC)c2OC3(C)C)cc1 (stereo not drawn) | 38.5%
COC(=O)c1cc(O)nc(SCc2cccc(C)c2)n1 | 4.47%
O=C(O)C1Nc2c(cccc2C(F)(F)F)C2C=CCC12 (stereo not drawn) | 0.345%
CCOc1ccccc1C(=O)Nc1ccc(C(C)=O)cc1 | -7.23%
CC1CCCCN1CCNc1ncnc2onc(-c3ccc(Cl)cc3)c12 (stereo not drawn) | -3.95%
CC(=O)c1sc2nc(-c3cccs3)cc(-c3cccs3)c2c1N | 7.74%
CCOc1ccc(N2CC(C(=O)Nc3ccc(Br)cc3C)CC2=O)cc1 (stereo not drawn) | 4.05%
CCCCSCCCNC(=O)C1CCC(CNS(=O)(=O)c2ccc(C)cc2)CC1 (stereo not drawn) | 5.47%
Cc1ccc(NC(=O)COc2ccc(C)cc2C)cc1 | -8.06%
C[C@H](NC(=O)CCc1ccccc1)c1ccccc1 | 4.22%
N#Cc1c(-c2ccc(F)cc2)cc(C2CC2)nc1S | 4.63%

Structure (SMILES) | % Inhibition @ 10 uM
CN1CSC2=C(C#N)C(c3cccc(OCc4ccccc4)c3)CC(=O)N2C1 (stereo not drawn) | 71.1%
Cc1cccc(Oc2nc3ccccn3c(=O)c2/C=C(\C#N)c2nc3ccccc3[nH]2)c1 | 6.78%
C=C(C)Cn1c(C(C)NC(=O)CCC)nc2ccccc21 (stereo not drawn) | 1.41%
Cc1[nH]nc(O)c1C(c1c(O)n[nH]c1C)c1c[nH]c2ccccc12 | -6.24%
CCCCOC1CS(=O)(=O)CC1OCCCC (stereo not drawn) | -5.28%
COCCNC(=O)CCN1C(=O)c2ccccc2Sc2ncccc21 | -2.97%
CSc1nc(C)cc(C(F)(F)F)c1C#N | 4.97%
COCCNC(=O)c1noc2c1COc1ccc(C)cc1-2 | -3.77%
CC(C)CC(NC(=O)N1CCC(N2CCCCC2)CC1)C(=O)NCC#N (stereo not drawn) | -0.972%
CCOC(=O)N1CCN(C(=O)CSc2nnc(Cc3cccn3C)n2-c2ccc(OC)cc2)CC1 | -5.76%
O=C1NC(=S)NC(=O)C1=Cc1ccccc1OCCO | -6.17%
O=C(c1cnn2c(C(F)F)cc(-c3ccccc3)nc12)N1CCN(c2ccccn2)CC1 | 5.65%
Cc1cc(C)c(C#N)c(SCc2ccccc2)n1 | -0.305%
CCOc1ccc(C2CC(=O)N3C(=C2C#N)SCC3(O)c2ccc(OCC)cc2)cc1 (stereo not drawn) | -0.0235%
O=S(=O)(NC1CCc2ccccc21)c1ccc(-n2cnnn2)cc1 (stereo not drawn) | -1.07%
Cc1cc(C(F)(F)F)nn1CC(=O)Nc1sc2c(c1C(N)=O)CCCC2 | -1.49%
C=CCN1C(=O)C(CC(=O)NCC)S/C1=N\c1cccc2ccccc12 (stereo not drawn) | 0.512%
Fc1ccccc1CSCc1nc2ccccc2[nH]1 | -4.6%
CCc1cc2c(=O)n(-c3ccc(Cl)cc3)c(=S)[nH]c2s1 | 21.1%
Cc1cc(Oc2nc3ccccn3c(=O)c2/C=C(\C#N)c2nc3ccccc3[nH]2)ccc1Cl | 92.2%
